High-throughput results (PubChem)
GLS inhibitor: inhibitors of human glutaminase (GLS); Potency, µM (highest dose often 45.5 µM), inactives show at the top dose activity change, negative = inhibition, usual class: inhibitors; GLS enzymatic activity, qHTS titration; AID 624170; 410,000 compounds, 0.21% hits; O94925; also: % is scaled to controls: 0 for no effect and ±100 for the full control effect
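hKGA; 45 mM KH2PO4 pH 8.2 + 0.02% Tween-20; cpd via pin tool; 1 mM Gln soln; GluOx/HRP/Amplex Red; RT 30 min; fluor. t0 & final.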
G9a block: inhibitors of human histone lysine methyltransferase G9a; 350,000 compounds, 8.8% hits; Potency, µM (series often up to 102 µM), for the others: at the top dose activity, negative = inhibition, hits mostly inhibitors; G9a H3K9 monomethylation, AlphaScreen, 2 h; also: % is scaled to controls: 0 for no effect and ±100 for the full control effect; nearly all actives have a fitted effect of over 75% in size
Target sequence (Q96KQ7 913-1193 limits assumed): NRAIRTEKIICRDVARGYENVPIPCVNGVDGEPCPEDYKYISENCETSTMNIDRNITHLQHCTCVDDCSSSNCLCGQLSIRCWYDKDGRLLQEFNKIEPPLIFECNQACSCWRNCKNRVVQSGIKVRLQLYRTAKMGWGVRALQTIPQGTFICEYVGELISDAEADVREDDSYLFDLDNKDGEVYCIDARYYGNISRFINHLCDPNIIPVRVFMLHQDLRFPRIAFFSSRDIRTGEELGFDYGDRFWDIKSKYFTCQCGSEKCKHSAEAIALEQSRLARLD
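Enzyme 20 nM + cpd, 15 min RT; add b-H3K9 pep 500 nM / SAM 20 uM; 2 h RT; anti-H3K9me1 Ab 0.5 ug/mL + SA donor / anti-rabbit acceptor beads 20 ug/mL each, 10 min; AlphaScreen read.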
BAZ2B block: blocks human BAZ2B; 360,000 compounds, 4.4% hits; AlphaScreen BAZ2B-H3K14Ac peptide displacement; Potency, µM (top dose mostly 114 µM), for the others: at the highest dose activity change, negative = inhibition, hits mostly inhibitors; Q9UIF8; AID 504333; also: % is scaled to controls: 0 for no effect and ±100 for the full control effect; nearly all actives have a fitted effect of over 60% in size
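Protein-peptide AlphaScreen: BAZ2B 50 nM, b-H3K14Ac 50 nM, 1x PBS pH 7.4 + 0.01% Tween-20. Preincubation 30 min RT; cpd 30 min RT (top 110 uM); beads 20 min RT, light-protected.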
HP1b chromo inh: blocks HP1-beta chromodomain binding to methylated histone tails; P83916; AlphaScreen HP1-beta / biotin-H3K9me3 peptide binding; Potency, µM (top dose mostly 114 µM), for the others: at the top dose activity change, negative = inhibition, usual class: inhibitors; 390,000 compounds, 0.56% hits; also: nearly all actives have a fitted effect of over 70% in size
Target sequence (P83916 whole entry, looked up): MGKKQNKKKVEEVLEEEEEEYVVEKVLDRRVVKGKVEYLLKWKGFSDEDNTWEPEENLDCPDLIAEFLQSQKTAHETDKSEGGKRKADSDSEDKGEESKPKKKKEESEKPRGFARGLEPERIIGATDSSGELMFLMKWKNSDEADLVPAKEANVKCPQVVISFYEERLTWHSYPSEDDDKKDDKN
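HP1-beta protein (50 nM final) preincubated 30 min at room temperature with biotinylated H3(1-18)K9me3 peptide (50 nM) in PBS pH 7.4, 0.01% Tween-20, then compound added for 30 min. AlphaScreen streptavidin donor/nickel chelate acceptor beads (10 ug/mL final), 30 min dark, luminescence read.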
JMJD2A Tudor: inhibitors of human JMJD2A Tudor domain; Potency, µM (series often up to 114 µM), inactives show top-dose activity change, negative = inhibition, usual class: inhibitors; AlphaScreen JMJD2A-Tudor / H3K4me3 peptide binding; 390,000 compounds, 4.4% hits; AID 504339; also: % is scaled to controls: 0 for no effect and ±100 for the full control effect; nearly all actives have a fitted effect of over 50% in size
Active calls of the source: *; u = inconclusive; x = not tested or not shown; [ ] = dose if it differs, or a comment. A selection: hits, their analogues and other compounds. The true share with any hit is near 10%. Calls follow the shape of the dose curve; as a rule, active = well fitted curve in the direction sought with a large enough effect; inconclusive = small, poorly fitted or top-dose-only effect, or another doubt; inactive = no such curve, though single readings can be large; an effect the other way counts as inactive or inconclusive. Potency is read from the fitted curve at half-maximal effect.

SMILES | GLS inhibitor | G9a block | BAZ2B block | HP1b chromo inh | JMJD2A Tudor
CC(/C=C/c1ccc(Cl)o1)=C\C(=O)O | 0.7% | 50.1µM* | u | 13.1% | -25.5%
CC(=O)NC(c1ccccc1)c1c(O)ccc2ccccc12 (stereo unspecified) | 0.0% | 17.8µM* | 31.6µM* | 18.2% | -12.0%
O=C(CN1CCN(c2ccccn2)CC1)N1c2ccccc2Sc2ccc(C(F)(F)F)cc21 | x | u | 22.4µM* | 15.8µM* | 2µM*
O=C(c1cccc(F)c1)N1CCCC(C(=O)N2CCCCC2)C1 (stereo unspecified) | -2.5% | 48.6% | 14.2% | 18.1% | -21.8%
CN(O)/C=N/C(=S)Nc1ccc(Cl)cc1Cl | 6.8% | 3.55µM* | u | 9.1% | -22.0%
CCOC(=O)c1cnc(SCC(=O)N2CCc3ccccc32)nc1N | u | u | 3.5% | 20.9% | -14.7%
N#Cc1nc(COc2ccccc2F)oc1NCCCn1ccnc1 | 11.0% | 31.6µM* | u | 30.6% | u
Cc1ccc(C)c(-n2c3nc(=O)[nH]c(=O)c-3cc3cc([N+](=O)[O-])ccc32)c1 | -20.7% | 10µM* | -27.7% | -19.6% | u
O=C(NCc1ccc(F)cc1)c1c2c(nc3ccccc13)CCN(Cc1ccccc1)C2 | -0.7% | 44.7µM* | 7.5% | 27.9% | 7.3%
Cn1c(SCc2n[nH]c(=S)n2-c2ccccc2)nnc1-c1ccccc1 | 16.8% | 8.91µM* | -1.3% | 31.5% | 17.8µM*
COc1cc(C)ccc1OCCCOc1cc(C)ccc1Cl | 23.1% | x | x | 107.1% | 68.3%
Cc1ccc(NC(=O)/C(C#N)=C/c2cc(C)n(-c3ccc(N4CCOCC4)c([N+](=O)[O-])c3)c2C)c(C)c1 | 2.2% | -8.1% | 0.1%[57.1 µM] | -17.0% | u
Cc1ccc(-c2c3c(nc4sc(C(N)=O)c(N)c24)CCC3)cc1 | 17.4% | -10.0% | -4.1%[57.1 µM] | 37.0% | -21.3%
COc1ccc(NS(=O)(=O)c2ccc3c(c2)CCO3)cc1 | -0.6% | 34.6% | -14.1% | 34.1% | 12.4%
Cn1c(CCNC(=O)c2ccco2)nc2cc(NC(=O)c3ccco3)ccc21 | 3.5% | 14.1µM* | -6.8% | 43.4% | 3.0%
O=C(/C=C/c1ccco1)Nc1nc(-c2ccccc2)cs1 | 0.5% | u | u | -0.7% | -11.5%
O=C(CN1CCOCC1)N(c1ccccc1)c1ccc2ccccc2c1 | 8.1% | 50.1µM* | -26.6% | 47.1% | -21.9%
CCc1ccccc1NC(=S)N(Cc1cccnc1)Cc1ccco1 | 3.3% | -5.0%[59 µM] | -15.0% | 19.2% | -12.9%
CCOC(=O)c1ccc(NC(=O)CC2SC(=NC)N(C)C2=O)cc1 (stereo unspecified) | -13.0% | -27.9%[12.7 µM] | 4.3% | 22.7% | -10.2%
CCc1nc(Nc2cccc(F)c2)c2oc3ccccc3c2n1 | 2.5% | 44.7µM* | u | 10.4% | -9.6%
CC1C/C(=C/c2cccn2C)C(=O)/C(=C/c2cccn2C)C1 (stereo unspecified) | 15.4% | u | 31.6µM* | 39.8µM* | 25.1µM*
CC(C)c1ccc(C(O)c2cnc(C(C)C)n2C)cc1 (stereo unspecified) | -1.1% | -4.8%[59 µM] | -5.5% | 16.5% | -28.4%
COc1ccc(Cc2nnc(SCC(=O)N3CCCCC3)o2)cc1 | -1.8% | 70.8µM* | -20.9% | -38.7% | -19.0%
CC(=O)Nc1ccc(-c2nnc(SCC(=O)c3ccc4c(c3)Cc3ccccc3-4)n2C)cc1 | -0.1% | 22.4µM* | 1.4% | 4.7% | 35.5µM*
O=C(/C=C/c1ccc(Cl)c(Cl)c1)NCc1ccco1 | 11.6% | 11.2%[59 µM] | -9.4% | 0.4% | -3.5%
SMILES | GLS inhibitor | G9a block | BAZ2B block | HP1b chromo inh | JMJD2A Tudor
CCCCCc1ccc(CC(=O)Nn2c(C)nc3ccccc3c2=O)cc1 | -0.8% | 6.2%[12.7 µM] | -8.4% | 5.6% | -19.0%
COc1ccc(N=NC2=C(O)CC(C)(C)CC2=O)cc1 | 14.5% | x | u | 8.7% | -18.0%
CCc1nn(CC(=O)N2CCN(c3ccc(OC)cc3)CC2)c(=O)c2cc3sccc3n12 | 0.1% | u | u | 25.8% | -17.1%
COCc1c(C(=O)N/N=C/c2ccco2)nnn1-c1nonc1N | -8.8% | -7.4% | -0.2% | 24.9% | 2.5%
COc1ccc(C(C)=O)cc1COC(=O)CSC(C)C(=O)Nc1cc(C)on1 (stereo unspecified) | 4.9% | -31.1% | 0.3% | 8.9% | -0.7%
CC(C)c1onc(C(=O)N2CCCCCC2)c1[N+](=O)[O-] | 3.7% | u | -1.6% | 32.1% | -13.2%
O=C(CSc1nc(-c2ccc(F)cc2)cs1)NC(=O)NCc1ccco1 | -12.8% | -16.5%[59 µM] | 50.1µM* | 3.8% | u
CN1CCN(C2=C(Cl)C(=O)N(c3ccc(Cl)cc3)C2=O)CC1 | 4.4% | 5.01µM* | x | 25.7% | 39.8µM*
CCCn1c2ccc(C)cc2c2nnc(SCCN3CCCCC3)nc21 | 1.1% | 8.91µM* | -3.4% | 37.8% | -21.8%
O=C(O)Cc1sc(Nc2cccc3ccccc23)nc1-c1ccc(Cl)cc1 | u | 25.1µM* | u | 1.1% | -28.5%
COC1(C)CC2C(CC1OC(=O)c1cc([N+](=O)[O-])cc([N+](=O)[O-])c1)C2(C)C (stereo unspecified) | 0.0% | 12.6µM* | 7.08µM* | u | 25.1µM*
Cc1ccc(CN2CCSc3ccc(C(=O)NCC4CCCO4)cc32)cc1 (stereo unspecified) | 32.1% | u | -36.5% | 22.0% | -27.6%
O=C(/C=C/c1ccc(Br)o1)OCc1nc2ccsc2c(=O)[nH]1 | u | 18.5%[0.501 µM] | 39.8µM* | -65.8% | 39.8µM*
CCC(C)NCCOCCOc1ccc(Cl)c2ccccc12 (stereo unspecified) | 7.2% | 12.6µM* | u | -1.5% | -20.7%
Cc1ccc(CSc2nnc(-c3ccccn3)n2C)cc1 | -1.0% | -1.7%[59 µM] | u | 37.9% | -33.1%
Cc1ccc(C)c(NCc2n[nH]c(=S)n2-c2ccccc2)c1 | u | x | -2.4% | -4.7% | u
COc1cc(OC)c(OC)cc1CN1CCc2nc(N3CCN(C)CC3)ncc2C1 | 14.8% | -1.7%[12.7 µM] | u | 21.2% | u
Cc1cc(NC(=O)CSCC(=O)N(C)Cc2ccc(Cl)c(Cl)c2)no1 | -3.4% | 19.9% | -14.0% | 46.6% | -4.5%
COc1ccccc1C(NC(C)=O)c1cc(Cl)c2cccnc2c1O (stereo unspecified) | -10.3% | 18.0% | -12.9% | 35.6% | u
CCn1ccnc1CNC(=O)CC1C(=O)NCCN1CC(c1ccccc1)c1ccccc1 (stereo unspecified) | -2.6% | x | -0.7% | 30.2% | -17.4%
COc1ccccc1C1=NNC(=Nc2cccc(S(=O)(=O)N(C)C)c2)SC1 | 4.3% | 15.8µM* | u | u | -21.1%
CN(C)c1ccc(C=c2c3ccccc3n3c2c2ccccc2[n+]3C)cc1 | -11.0% | x | x | 12.6µM* | 15.8µM*
Cc1cc(OCC(=O)NC(C)C)cc(C)c1Cl | -3.0% | -7.9%[59 µM] | 1.1% | 77.0% | -1.4%
O=c1nc2n(c3ccc([N+](=O)[O-])cc13)CCCCC2 | 2.8% | 9.6% | -1.8% | 42.1% | 6.4%
COc1ccc(NC(=O)c2ccc3c(c2)CCN3S(=O)(=O)c2ccccc2)c(OC)c1 | 1.4% | -11.7% | -22.0%[57.1 µM] | 11.4% | -27.8%
Cc1[nH]nc2c1C(c1cccnc1)N(c1ccc(Br)cc1)C2=O (stereo unspecified) | 3.6% | u | -4.2% | 4.7% | -6.3%
O=[N+]([O-])/C(C(=C(Cl)Cl)N1CCOCC1)=C1\NCCO1 | 3.1% | x | u | 49.0% | -0.8%
CN=CC1=C(O)c2ccccc2C1=O | -1.3% | 1.5%[59 µM] | 0.7% | 18.2% | -4.3%
CC(=Nc1ccccc1)c1sc2ccccc2c1O | 6.5% | u | u | -14.6% | 56.2µM*
